The supplement of paper PMC9446081
Out of some 39,000 compounds screened, about 220 (0.56%) showed activity. This is one part of a sample in which actives are shown more often than they occur. Unmarked numbers belong to inactive results.

tested on: Escherichia coli K-12 BW25113; assay: relative growth (OD600 normalised to plate interquartile mean) (fraction); higher = less growth inhibition, active = 0.2 or less; conditions: 50 µM; LB; incubation time: overnight (16-24 h)
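Note: Wild-type cells incubated without shaking, value is the mean of two biological replicates.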

Row | Structure (SMILES) | relative growth
1 | Cc1noc(C)c1S(=O)(=O)Nc1cccc2c1O[C@@H](CN(C)Cc1ccccc1)[C@@H](C)CN([C@@H](C)CO)C2=O | 1.01
2 | C[C@H](CO)N1C[C@H](C)[C@@H](CN(C)S(=O)(=O)c2ccccc2)OCCCC[C@H](C)Oc2ccc(NS(=O)(=O)c3cn(C)cn3)cc2C1=O | 0.993
3 | CCC1OC(=O)CC(O)C(C)C(OC2OC(C)C(OC3CC(C)(O)C(O)C(C)O3)C(N(C)C)C2O)C(CC=O)CC(C)C(=O)C=CC(C)=CC1COC1OC(C)C(O)C(OC)C1OC.O=C(O)C(O)C(O)C(=O)O (stereo not drawn) | 1.09
4 | C[C@@H]1CN([C@@H](C)CO)S(=O)(=O)c2ccc(C#CC3CC3)cc2O[C@@H]1CN(C)C(=O)C1CCCCC1 | 1.01
5 | CC[C@H]1OC(=O)[C@H](C)[C@@H](O[C@H]2C[C@@](C)(OC)[C@@H](O)[C@H](C)O2)[C@H](C)[C@@H](O[C@@H]2O[C@H](C)C[C@H](N(C)C)[C@H]2O)[C@](C)(O)C[C@@H](C)CN(C)[C@H](C)[C@@H](O)[C@]1(C)O | 0.0562 (active)
6 | CCC1OC(=O)C(C)C(OC2CC(C)(OC)C(O)C(C)O2)C(C)C(OC2OC(C)CC(N(C)C)C2O)C(C)(O)CC(C)C(=NOCOCCOC)C(C)C(O)C1(C)O (stereo not drawn) | 0.613
7 | O=C(O)c1cn(C2CC2)c2cc(N3CCNCC3)c(F)cc2c1=O | 0.0478 (active)
8 | CC(O)C1C(=O)N2C(C(=O)[O-])=C(SC3Cn4cnc[n+]4C3)C(C)C12 (stereo not drawn) | 0.307
9 | CCCCCCO[C@@H](C)c1cccc(-c2csc(NC(=O)c3cc(Cl)c(/C=C(\C)C(=O)O)c(Cl)c3)n2)c1OC | 0.777
10 | O=C([O-])C1=C(CSc2nnnn2CS(=O)(=O)[O-])CSC2C(NC(=O)C(O)c3ccccc3)C(=O)N12.[Na+].[Na+] (stereo not drawn) | 0.044 (active)
11 | C[C@H](CO)N1C[C@H](C)[C@H](CN(C)CC2CC2)Oc2ccc(NS(=O)(=O)c3cn(C)cn3)cc2CC1=O | 0.99
12 | Cc1cccc(NC(=O)Nc2ccc3c(c2)C(=O)N(C)[C@@H]2CC[C@@H](CC(=O)NCc4ccccc4Cl)O[C@@H]2CO3)c1 | 0.998
13 | C[C@H](CO)N1C[C@H](C)[C@@H](CN(C)Cc2ccccc2)OCCCC[C@H](C)Oc2ccc(NC(=O)CCC(F)(F)F)cc2C1=O | 0.999
14 | C[C@H](CO)N1C[C@H](C)[C@H](CN(C)S(=O)(=O)c2cn(C)cn2)OCCCC[C@H](C)Oc2ccc(NS(=O)(=O)c3cccs3)cc2C1=O | 1.01
15 | [N-]=[N+]=Nc1ccccc1C[C@@]1(C(=O)NC[C@@H](O)CO)N=C(c2ccc(OCCCO)cc2)O[C@@H]1c1ccccc1 | 1
16 | Cc1noc(C)c1S(=O)(=O)Nc1ccc2c(c1)C(=O)N([C@H](C)CO)C[C@@H](C)[C@H](CN(C)S(=O)(=O)c1ccc(Cl)cc1)O2 | 1
17 | CCCCCCCCCCCCCCCCOP(=O)([O-])OCC[N+](C)(C)C | 1

Row | Structure (SMILES) | relative growth
18 | C[C@@H]1CCCCO[C@@H](CN(C)C(=O)Nc2ccc(C(F)(F)F)cc2)[C@H](C)CN([C@H](C)CO)C(=O)c2cc(NS(=O)(=O)c3cccs3)ccc2O1 | 1.03
19 | CN(C)C(=O)[C@H]1C[C@@H]2CCN(S(C)(=O)=O)C[C@H]2O1 | 0.988
20 | C[C@H]1CCCCO[C@H](CN(C)Cc2ccncc2)[C@@H](C)CN([C@@H](C)CO)C(=O)c2cc(NC(=O)C3CCCCC3)ccc2O1 | 0.956
21 | CCCNC(=O)N1C[C@H](C)[C@H](OC)CN(C)C(=O)c2ccc(NS(=O)(=O)CC(F)(F)F)cc2OC[C@H]1C | 0.974
22 | NCC[C@H](O)C(=O)N[C@@H]1C[C@H](N)[C@@H](O[C@H]2O[C@H](CN)[C@@H](O)[C@H](O)[C@H]2O)[C@H](O)[C@H]1O[C@H]1O[C@H](CO)[C@@H](O)[C@H](N)[C@H]1O | 0.0379 (active)
23 | CCC(C)CCCCC(=O)NC(CCN)C(=O)NC(C(=O)NC(CCN)C(=O)NC1CCNC(=O)C(C(C)O)NC(=O)C(CCN)NC(=O)C(CCN)NC(=O)C(CC(C)C)NC(=O)C(Cc2ccccc2)NC(=O)C(CCN)NC1=O)C(C)O.O=S(=O)(O)O (stereo not drawn) | 0.0419 (active)
24 | NCCONC(=O)[C@@H]1CC[C@@H]2CN1C(=O)N2OS(=O)(=O)O | 0.0923 (active)
25 | C=CC1=C(C(=O)O)N2C(=O)C(NC(=O)C(=NO)c3csc(N)n3)C2SC1 (stereo not drawn) | 0.05 (active)
26 | COc1cc2c(cc1OC)C(=O)C(CC1CCN(Cc3ccccc3)CC1)C2.Cl (stereo not drawn) | 0.0489 (active)
27 | COc1ccc(CN(C)C[C@@H]2Oc3c(NC(=O)c4cc(C)nn4C)cccc3C(=O)N([C@@H](C)CO)C[C@H]2C)cc1 | 0.957
28 | CC1=C(C(=O)O)N2C(=O)C(NC(=O)C(N)c3ccc(O)cc3)C2SC1 (stereo not drawn) | 0.986
29 | C[C@@H]1CN([C@H](C)CO)C(=O)c2cccc(NC(=O)C3CC3)c2O[C@@H]1CN(C)S(=O)(=O)c1ccccc1 | 1.01
30 | C[C@@H]1CCCCO[C@H](CN(C)Cc2ccncc2)[C@H](C)CN([C@H](C)CO)C(=O)c2cc(NC(=O)Nc3ccccc3)ccc2O1 | 0.834
31 | C[C@@H]1CN([C@@H](C)CO)C(=O)c2cc(-c3ccc(F)cc3)cnc2O[C@@H]1CN(C)C(=O)Cc1ccccn1 | 0.977
32 | Cn1cc(S(=O)(=O)N2CCN(c3ccc(F)cc3)CC2)c(=O)n(C)c1=O | 1.01
33 | C[C@@H]1CCCCO[C@@H](CN(C)CC2CCCCC2)[C@@H](C)CN([C@H](C)CO)C(=O)c2cc(NS(=O)(=O)c3ccccc3)ccc2O1 | 0.975
